From PubChem BioAssay (NCI)
About 79,000 compounds went through this panel and 15% of them were active in at least one assay; those are over-represented in the sample as a whole. Activity calls are given as the source filed them. No stated cut-off is given here; in the data, active means growth inhibition above about 70%; inactive means the rest.

Tests used:
[1] = NCI Yeast Anticancer Drug Screen. Data for the rad52 strain (AID 147);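 further: 0% = growth of vehicle-treated control cultures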; details: S. cerevisiae rad52 mutant growth inhibition, stronger effect = higher value
How it was run: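 Vehicle-treated cultures served as the reference for growth inhibition of compound-exposed yeast bearing a DNA repair mutation.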

[2] = NCI Yeast Anticancer Drug Screen. Data for the wt1 strain (AID 149);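 further: 0% = growth of vehicle-treated wt1 cultures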; details: S. cerevisiae wt1 strain (SPY 50644) growth inhibition, stronger effect = higher value
How it was run: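 Using yeast strain wt1, compound-induced growth inhibition was determined against vehicle-treated cultures.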

[3] = NCI Yeast Anticancer Drug Screen. Data for the rad50EPP+ strain (AID 151);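 further: 0% = growth of vehicle-treated control cultures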; details: S. cerevisiae rad50 mutant strain, stronger effect = higher value
How it was run: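 In this screen, rad50EPP+ yeast were exposed to compounds. Growth inhibition was scored against vehicle-treated controls.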

[4] = NCI Yeast Anticancer Drug Screen. Data for the mgt1 strain (AID 153); details: S. cerevisiae mgt1 mutant growth inhibition, stronger effect = higher value
How it was run: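 mgt1 strain exposed; growth vs vehicle control recorded as inhibition.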

[5] = NCI Yeast Anticancer Drug Screen. Data for the rad14 strain (AID 159);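 further: 0% = growth of vehicle-treated control cultures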; details: S. cerevisiae rad14 strain growth inhibition, stronger effect = higher value
How it was run: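 Screen for anticancer potential: a yeast strain altered in DNA damage repair is grown with compound, and reduced growth is quantified against vehicle controls.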

[6] = NCI Yeast Anticancer Drug Screen. Data for the CLN2oe strain (AID 163);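 further: 0% = growth of vehicle-only control cultures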; details: S. cerevisiae CLN2oe strain, stronger effect = higher value
How it was run: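 Inhibition relative to vehicle-treated yeast is reported. Cells: strain with genetic alteration in cell-cycle control, grown with compound.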

[7] = NCI Yeast Anticancer Drug Screen. Data for the wt2 strain (AID 169);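 further: 0% = growth of vehicle-treated yeast cultures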; details: S. cerevisiae wt2 strain growth inhibition, stronger effect = higher value
How it was run: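 Inhibition of yeast growth was determined after compound treatment, normalised to controls receiving only vehicle.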

[8] = NCI Yeast Anticancer Drug Screen. Data for the mlh1 strain (AID 171);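 further: 0% = growth of vehicle-treated control cultures of the same strain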; details: S. cerevisiae mlh1 strain growth inhibition, stronger effect = higher value
How it was run: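 Vehicle-normalised growth inhibition of a repair- or checkpoint-altered yeast strain following compound treatment.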

[9] = NCI Yeast Anticancer Drug Screen. Data for the sgs1 strain (AID 173);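 further: 0% = growth of vehicle-only control cultures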; details: S. cerevisiae sgs1 mutant, stronger effect = higher value
How it was run: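 Screen format: yeast with repair or checkpoint alterations, compound exposure, growth read relative to vehicle.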

[10] = NCI Yeast Anticancer Drug Screen. Data for the rad50 strain (AID 155);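 further: 0% = growth of vehicle-only cultures of the same strain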; details: S. cerevisiae rad50 strain growth inhibition, stronger effect = higher value
How it was run: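 Relative growth inhibition (compound vs vehicle) was measured in yeast with a defined repair-gene alteration.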

[11] = NCI Yeast Anticancer Drug Screen. Data for the mec2-1 strain (AID 157); details: S. cerevisiae mec2-1 strain, stronger effect = higher value
How it was run: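 Vehicle-treated cultures served as reference for growth inhibition of compound-exposed mec2-1 yeast.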

[12] = NCI Yeast Anticancer Drug Screen. Data for the sgs1 mgt1 strain (AID 161);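 further: 0% = growth of cultures given vehicle only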; details: S. cerevisiae sgs1 mgt1 strain, stronger effect = higher value
How it was run: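 Inhibition of yeast growth, normalised to vehicle-treated controls, is reported for a strain bearing genetic alterations in DNA damage repair.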

[13] = NCI Yeast Anticancer Drug Screen. Data for the cln2 rad14 strain (AID 165);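 further: 0% = growth equal to vehicle treated cultures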; details: S. cerevisiae cln2 rad14 strain, stronger effect = higher value
How it was run: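 Each compound was tested on cln2 rad14 yeast. Inhibition of growth was calculated against vehicle-exposed controls.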

[14] = NCI Yeast Anticancer Drug Screen. Data for the bub3 strain (AID 167); details: S. cerevisiae bub3 mutant strain, stronger effect = higher value
How it was run: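 Screening used yeast with an engineered genetic alteration affecting cell cycle control. Compound-exposed cultures were compared with vehicle cultures, and reduced growth was taken as inhibition.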

[15] = NCI Yeast Anticancer Drug Screen. Data for the mlh1 rad18 strain (AID 175); details: S. cerevisiae mlh1 rad18 strain growth inhibition, stronger effect = higher value
How it was run: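 Vehicle-treated cultures served as the reference for growth inhibition in a yeast strain carrying DNA damage repair alterations exposed to each compound.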

[16] = at 5.0 µM (retest, dose inferred, filed as 0.5)
[17] = at 50.0 µM (retest, dose inferred, filed as 5.0)

Measured: growth inhibition

O=C(O)c1ccccc1.[Ag]
inactive: [6]; at 1.2 µM 50%
active: [1]; at 1.2 µM 72% | [1]; at 3.7 µM 101% | [1]; at 11.0 µM 99% | [1]; at 33.0 µM 98% | [1]; at 100.0 µM 98% | [2]; at 1.2 µM 88% | [2]; at 3.7 µM 101% | [2]; at 11.0 µM 99% | [2]; at 33.0 µM 99% | [2]; at 100.0 µM 99% | [3]; at 1.2 µM 94% | [3]; at 3.7 µM 101% | [3]; at 11.0 µM 99% | [3]; at 33.0 µM 99% | [3]; at 100.0 µM 98% | [4]; at 1.2 µM 98% | [4]; at 3.7 µM 101% | [4]; at 11.0 µM 99% | [4]; at 33.0 µM 99% | [4]; at 100.0 µM 99% | [5]; at 1.2 µM 91% | [5]; at 3.7 µM 101% | [5]; at 11.0 µM 99% | [5]; at 33.0 µM 99% | [5]; at 100.0 µM 99% | [6]; at 3.7 µM 101% | [6]; at 11.0 µM 98% | [6]; at 33.0 µM 98% | [6]; at 100.0 µM 98% | [7]; at 1.2 µM 76% | [7]; at 3.7 µM 101% | [7]; at 11.0 µM 99% | [7]; at 33.0 µM 99% | [7]; at 100.0 µM 99% | [8]; at 1.2 µM 96% | [8]; at 3.7 µM 101% | [8]; at 11.0 µM 99% | [8]; at 33.0 µM 99% | [8]; at 100.0 µM 99% | [9]; at 1.2 µM 75% | [9]; at 3.7 µM 101% | [9]; at 11.0 µM 99% | [9]; at 33.0 µM 99% | [9]; at 100.0 µM 99%

Cc1ccc(CNc2ccc(Br)cc2)cc1
inactive: [1]; at 1.2 µM 5% | [1]; at 3.7 µM 7% | [1]; at 11.0 µM 18% | [1]; at 33.0 µM 66% | [2]; at 1.2 µM -29% | [2]; at 3.7 µM -28% | [2]; at 11.0 µM -27% | [2]; at 33.0 µM 24% | [3]; at 1.2 µM -10% | [3]; at 3.7 µM -11% | [3]; at 11.0 µM -4% | [3]; at 33.0 µM 14% | [3]; at 100.0 µM 64% | [4]; at 1.2 µM 16% | [4]; at 3.7 µM 12% | [4]; at 11.0 µM 27% | [4]; at 33.0 µM 69% | [10]; at 1.2 µM 17% | [10]; at 3.7 µM 6% | [10]; [16] 61% | [10]; at 11.0 µM 16% | [10]; at 33.0 µM 67% | [10]; at 50.0 µM 62.8% | [11]; at 1.2 µM 1% | [11]; at 3.7 µM 2% | [11]; [16] 63% | [11]; at 11.0 µM 17% | [11]; at 33.0 µM 66% | [5]; at 1.2 µM -17% | [5]; at 3.7 µM -18% | [5]; at 11.0 µM -2% | [12]; [16] -19% | [6]; at 1.2 µM -9% | [6]; at 3.7 µM 11% | [6]; at 11.0 µM 6% | [6]; at 33.0 µM 34% | [13]; [16] 61% | [14]; at 1.2 µM -7% | [14]; at 3.7 µM 11% | [14]; [16] 32% | [14]; at 11.0 µM 26% | [14]; at 33.0 µM 63% | [7]; at 1.2 µM -31% | [7]; at 3.7 µM -30% | [7]; at 11.0 µM -13% | [7]; at 33.0 µM 35% | [8]; at 1.2 µM -32% | [8]; at 3.7 µM -31% | [8]; at 11.0 µM -21% | [8]; at 33.0 µM 40% | [15]; [16] 28% | [15]; at 50.0 µM 60.2%
active: [1]; at 100.0 µM 88% | [2]; at 100.0 µM 82% | [4]; at 100.0 µM 92% | [10]; [17] 89% | [10]; at 100.0 µM 82% | [11]; [17] 90% | [11]; at 50.0 µM 76.7% | [11]; at 100.0 µM 93% | [5]; at 33.0 µM 71% | [5]; at 100.0 µM 92% | [12]; [17] 94% | [6]; at 100.0 µM 81% | [13]; [17] 97% | [14]; [17] 94% | [14]; at 100.0 µM 91% | [7]; at 100.0 µM 87% | [8]; at 100.0 µM 85% | [15]; [17] 77%
